From the supplement of paper PMC10720658 come the findings set out here.

± gives the standard deviation of the averaged measurements.

The assay deals with AEK1 (Tb927.3.2440). Nature of the assay: percent reduction in TR-FRET probe signal relative to DMSO control; higher = stronger displacement of ATP-site probe (binding). The settings on record: 1 µM; incubation time 1 h.
With `Cc1c[nH]c2nc(Nc3ccc(N4CCN(C)CC4)c(F)c3)nc(-c3cccc(CC#N)c3)c12`, the “percent reduction in TR-FRET probe signal” value (from here on “percent reduction”) is 56.3 ± 2%.
To `CCO.N#CC(=C(\N)Sc1ccccc1N)/C(C#N)=C(/N)Sc1ccccc1N` belongs 0.443 ± 7.1%; to `O=C(O)[C@]1(Cc2cccc(Nc3nccs3)n2)CC[C@@H](Oc2cccc(Cl)c2F)CC1`, 19.3 ± 12%; to `CNC(=O)c1c(F)cccc1Nc1nc(Nc2cc3c(cc2OC)CCN3C(=O)CN(C)C)nc2[nH]ccc12`, -0.577 ± 11%.
Consider `CN1CCN(c2ccc3nc(-c4c(N)c5c(F)cccc5[nH]c4=O)[nH]c3c2)CC1` [Dovitinib (TKI-258, CHIR-258)], for which the “percent reduction” value was found to be 16.9 ± 16%.
To `Nc1ncnc2c1c(-c1cccc(OCc3ccccc3)c1)cn2[C@H]1C[C@@H](CN2CCC2)C1` belongs 0.997 ± 12%; to `N#CC[C@@H](C1CCCC1)n1cc(-c2ncnc3[nH]ccc23)cn1`, 19.4 ± 9.1%.
In the case of `N#Cc1c(O)c2c(-c3ccc(-c4ccccc4O)cc3)csc2[nH]c1=O` it was -7.05 ± 2.1%; in that of `COc1cc(Nc2ncc(F)c(Nc3ccc4c(n3)N(COP(=O)(O)O)C(=O)C(C)(C)O4)n2)cc(OC)c1OC` [Fostamatinib (R788)], 31.3 ± 1.3%; in that of `O=C1NC(=O)/C(=C/c2ccc3c(c2)OC(F)(F)O3)S1`, -3.7 ± 5.9%.
In the case of `Nc1nccc(Oc2ccc(NC(=O)c3c[nH]cc(-c4ccc(F)cc4)c3=O)cc2F)c1Cl` it was 24.6 ± 15%; in that of `COc1ccc(-c2nc(N3CCOCC3)c3sc(CN(C)c4ncc(C(=O)NO)cn4)cc3n2)cn1`, -2.41 ± 5.7%.
On to `Cc1cn(-c2cc(NC(=O)c3ccc(C)c(Nc4nccc(-c5cccnc5)n4)c3)cc(C(F)(F)F)c2)cn1` [Nilotinib (AMN-107)], for which the “percent reduction” value was found to be 17.5 ± 28%.
In the case of `COc1ccc(-c2ccc3c(N4CCOCC4)nc(N4C[C@@H](C)O[C@@H](C)C4)nc3n2)cc1CO` it was -3.76 ± 6.3%; in that of `COc1cc(C(=O)NC2CCN(C)CC2)ccc1Nc1ncc2c(n1)N(C1CCCC1)CC(F)(F)C(=O)N2C`, -5 ± 7%; in that of `Cc1ccc(C(=O)Nc2cccc(C(F)(F)F)c2)cc1Nc1nc(-c2cccnc2)nc2c1cnn2C`, 1 ± 8.4%.
In the case of `CNC(=O)c1cc(Oc2ccc(NC(=O)Nc3ccc(Cl)c(C(F)(F)F)c3)c(F)c2)ccn1` [Regorafenib (BAY 73-4506)] it was 11.5 ± 5.7%; in that of `CC(C)(O)CNc1ncc(-c2ccnc(Nc3ccnc(Cl)c3)n2)c(CC2CC2)n1`, 4.25 ± 12%; in that of `COCCOc1cnc2ccn([C@H](C)c3nnc4c(F)cc(-c5cnn(C)c5)cn34)c(=O)c2c1`, 5.44 ± 17%.
In the case of `O=c1ccc2ccc(O)c(O)c2o1` [Daphnetin] it was -1.13 ± 8.9%; in that of `C[C@H](NC(=O)/C(C#N)=C/c1cccc(Br)n1)c1ccccc1`, -10.8 ± 3.7%.
`OCCn1cc(-c2cnc3nnn(Cc4ccc5ncccc5c4)c3n2)cn1`: the “percent reduction” value was -2.19 ± 3.1%.
In the case of `CCc1ccc(/C=C2/SC(=S)NC2=O)cc1` it was -1.24 ± 9.7%.
`CCc1cc(Nc2nccc(-c3c(-c4ccc(OC)c(C(=O)Nc5c(F)cccc5F)c4)nc4ccccn34)n2)c(OC)cc1N1CCC(N2CCN(S(C)(=O)=O)CC2)CC1`: the “percent reduction” value is -12.2 ± 12%.
In the case of `COc1cc2nccc(Oc3ccc(NC(=O)Nc4cc(C)on4)c(Cl)c3)c2cc1OC` [Tivozanib (AV-951)] it was -2.48 ± 4.1%.
In the case of `COc1cccc2cc(-c3nc([C@H]4CC[C@H](C(=O)O)CC4)n4ncnc(N)c34)[nH]c12` it was -0.417 ± 9.2%; in that of `COC(=O)Nc1ccc(-c2nc(N3CCOCC3)c3cnn(C4CCN(C(=O)OC)CC4)c3n2)cc1`, -6.41 ± 11%; in that of `Cc1csc(-c2nnc(Nc3ccc(Oc4ncccc4-c4ccnc(N)n4)cc3)c3ccccc23)c1`, 55.7 ± 11%.
To `Cc1cc2c(F)c(Oc3ncnn4cc(OC[C@@H](C)O)c(C)c34)ccc2[nH]1` belongs 20.2 ± 15%.
Regarding `Cl.N=C(N)NC(=N)NCCc1ccccc1` [Phenformin HCl], the “percent reduction” value was determined as 12.1 ± 8.3%.
In the case of `Cc1n[nH]c2ccc(-c3cncc(OC[C@@H](N)Cc4ccccc4)c3)cc12` it was 14.1 ± 24%; in that of `Cc1c(CN2CCN(C(=O)[C@H](C)O)CC2)sc2c(N3CCOCC3)nc(-c3cnc(N)nc3)nc12`, 0.467 ± 7.8%; in that of `CN1CCN(c2ccc(Nc3cc(-c4cccc(-n5ccc6cc(C7CC7)cc(F)c6c5=O)c4CO)cn(C)c3=O)nc2)CC1`, 6.04 ± 9%.
In the case of `O=C(NC(NC(=S)Nc1ccc(F)c([N+](=O)[O-])c1)C(Cl)(Cl)Cl)C(c1ccccc1)c1ccccc1` (configuration not stated) it was 3.75 ± 8.9%.
To `Cn1ncc(Cl)c1-c1cc(C(=O)N[C@H](CN)Cc2ccc(F)c(F)c2)oc1Cl` belongs 33.2 ± 9.4%; to `O=C(NCCO)c1cccc(-c2cc(Nc3ccc(OC(F)(F)F)cc3)ncn2)c1`, 13.3 ± 16%; to `CCCCCCCCc1ccc(CCC(N)(CO)CO)cc1.Cl` [Fingolimod (FTY720) HCl], -8.59 ± 6.3%.
